The results in this text go back to the supplement of paper PMC3545927.

This is one part of the list. No count for the full screen is at hand.

In this assay the target is furin, P09958. Kind of assay: furin cleavage Z-score vs untreated control; higher = more cleavage, active = 3.5 or more, inactive = 1 or less, 8 variable residues between constant flanks. The procedure, abridged:
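Furin cleavage was scored on 8-mer peptides joined to a cDNA oligonucleotide and bound to magnetic beads at the N-terminus. Digestion with purified furin (1:10 enzyme:substrate, 0.01 ml, 50 mM HEPES pH 7.5, CaCl2, NaCl) lasted 7.5, 15 or 30 min. Freed DNA was tagged with adapters by PCR, sequenced and counted; the cleavage Z-score is the lowess-adjusted log count versus furin-free reactions, scaled by median absolute deviation.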

furin, P09958, sequence (P09958 whole entry): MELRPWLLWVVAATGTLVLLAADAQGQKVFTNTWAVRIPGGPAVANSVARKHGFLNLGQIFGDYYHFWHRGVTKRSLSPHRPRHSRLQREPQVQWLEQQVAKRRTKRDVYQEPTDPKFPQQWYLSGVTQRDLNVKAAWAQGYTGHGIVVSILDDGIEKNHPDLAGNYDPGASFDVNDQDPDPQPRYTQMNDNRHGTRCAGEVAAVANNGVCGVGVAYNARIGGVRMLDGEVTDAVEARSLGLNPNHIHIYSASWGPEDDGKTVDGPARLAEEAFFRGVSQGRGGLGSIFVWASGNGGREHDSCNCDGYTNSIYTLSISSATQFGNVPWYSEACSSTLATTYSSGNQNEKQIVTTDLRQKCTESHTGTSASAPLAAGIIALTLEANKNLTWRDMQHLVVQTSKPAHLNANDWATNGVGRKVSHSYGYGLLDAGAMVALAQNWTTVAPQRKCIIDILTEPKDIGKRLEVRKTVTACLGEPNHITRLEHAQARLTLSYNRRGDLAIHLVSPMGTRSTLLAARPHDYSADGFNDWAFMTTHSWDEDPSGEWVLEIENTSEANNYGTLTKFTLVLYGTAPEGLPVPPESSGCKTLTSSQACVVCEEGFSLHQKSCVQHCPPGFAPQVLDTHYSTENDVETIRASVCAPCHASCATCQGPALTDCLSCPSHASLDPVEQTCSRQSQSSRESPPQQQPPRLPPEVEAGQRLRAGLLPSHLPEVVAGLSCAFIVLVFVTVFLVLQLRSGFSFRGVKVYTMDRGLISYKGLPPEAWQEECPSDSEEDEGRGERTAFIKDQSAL

B1: HC2138 (peptide)
chain: CAETVVCCSMAGNASASA
On to B1, for which the “furin cleavage Z-score” value by setting is: (7.5 min) 0.723 (inactive); (15 min) 1.46; (30 min) 0.375 (inactive).

B2: FS-460 (peptide)
chain: CALSRRLKRAAGNASASA
B2: the “furin cleavage Z-score” value is 12.9 (active) (7.5 min), 10.6 (active) (15 min) and 7.76 (active) (30 min).

B3: HC490 (peptide)
chain: CARSELSPLLAGNASASA
Consider B3, for which the “furin cleavage Z-score” value is, setting by setting: (7.5 min) 0.997 (inactive); (15 min) -1.17 (inactive); (30 min) 0.877 (inactive).

B4: FS-3208 (peptide)
chain: CARSKRSRLLAGNASASA
Consider B4, for which the “furin cleavage Z-score” value (7.5 min) was determined as 2.35, the “furin cleavage Z-score” value (15 min) is 5.37 (active) and the “furin cleavage Z-score” value (30 min) was 6.91 (active).

B5: FS-3086 (peptide)
chain: CARSKRRHRTAGNASASA
On to B5, for which the “furin cleavage Z-score” value by setting is: (7.5 min) 5.67 (active); (15 min) 4.65 (active); (30 min) 6.42 (active).

B6: HC1623 (peptide)
chain: CARSVRARLLAGNASASA
In the case of B6, the “furin cleavage Z-score” value (7.5 min) was -0.453 (inactive), the “furin cleavage Z-score” value (15 min) is 0.839 (inactive) and the “furin cleavage Z-score” value (30 min) was -0.225 (inactive).

B7: FS-3085 (peptide)
chain: CARSKRPPLVAGNASASA
With B7, the “furin cleavage Z-score” value (7.5 min) was -1.04 (inactive), the “furin cleavage Z-score” value (15 min) is 1.04 and the “furin cleavage Z-score” value (30 min) was 0.266 (inactive).

B8: FS-2305 (peptide)
chain: CARSKRQLRRAGNASASA
Consider B8, for which the “furin cleavage Z-score” value by setting is: (7.5 min) 5.77 (active); (15 min) 8.83 (active); (30 min) 9.3 (active).

B9: FS-1930 (peptide)
chain: CARSKRSALRAGNASASA
In the case of B9, the “furin cleavage Z-score” value was 8.67 (active) (7.5 min), 9.74 (active) (15 min) and 9.58 (active) (30 min).

B10: HC1136 (peptide)
chain: CALTVTQLLRAGNASASA
For B10, the “furin cleavage Z-score” value was -0.529 (inactive) (7.5 min), 1.28 (15 min) and -0.0718 (inactive) (30 min).

B11: HC287 (peptide)
chain: CALPATQLRRAGNASASA
On to B11, for which the “furin cleavage Z-score” value is, setting by setting: (7.5 min) -0.751 (inactive); (15 min) -1.22 (inactive); (30 min) -0.432 (inactive).

B12: HC1572 (peptide)
chain: CATPVNSWLGAGNASASA
As to B12, the “furin cleavage Z-score” value (7.5 min) was -0.962 (inactive), the “furin cleavage Z-score” value (15 min) is 0.658 (inactive) and the “furin cleavage Z-score” value (30 min) is -0.136 (inactive).

B13: HC963 (peptide)
chain: CADQMWKCLIAGNASASA
For the sequence B13, the “furin cleavage Z-score” value reads like this: (7.5 min) -0.00547 (inactive); (15 min) 0.512 (inactive); (30 min) 0.111 (inactive).

B14: HC2383 (peptide)
chain: CAEVPCHRASAGNASASA
On to B14, for which the “furin cleavage Z-score” value was -0.108 (inactive) (7.5 min), 1.91 (15 min) and 1.32 (30 min).

B15: HC1527 (peptide)
chain: CAMLVCGDDLAGNASASA
Regarding B15, the “furin cleavage Z-score” value reads like this: (7.5 min) -1.47 (inactive); (15 min) -2.12 (inactive); (30 min) -1.71 (inactive).

B16: FS-2524 (peptide)
chain: CARSKRLLSDAGNASASA
With B16, the “furin cleavage Z-score” value by setting is: (7.5 min) 1.69; (15 min) 0.376 (inactive); (30 min) 1.96.

B17: FS-3171 (peptide)
chain: CARSKRSTLLAGNASASA
As to B17, the “furin cleavage Z-score” value is, setting by setting: (7.5 min) 6.63 (active); (15 min) 9.65 (active); (30 min) 8.72 (active).

B18: FS-2354 (peptide)
chain: CARMKRDTSLAGNASASA
Regarding B18, the “furin cleavage Z-score” value by setting is: (7.5 min) 12.7 (active); (15 min) 14.2 (active); (30 min) 10.6 (active).

B19: FS-3264 (peptide)
chain: CARSKRLMKRAGNASASA
B19: the “furin cleavage Z-score” value is 7.59 (active) (7.5 min), 8.33 (active) (15 min) and 6.04 (active) (30 min).

B20: HC674 (peptide)
chain: CAAPITAYAQAGNASASA
Consider B20, for which the “furin cleavage Z-score” value is, setting by setting: (7.5 min) -1.65 (inactive); (15 min) -1.79 (inactive); (30 min) -0.691 (inactive).

B21: FS-2108 (peptide)
chain: CARVRRRGSPAGNASASA
For the sequence B21, the “furin cleavage Z-score” value is -0.273 (inactive) (7.5 min), 2.05 (15 min) and 2 (30 min).

B22: FS-2406 (peptide)
chain: CARVRRHSDPAGNASASA
As to B22, the “furin cleavage Z-score” value was 10.2 (active) (7.5 min), 8.54 (active) (15 min) and 6.84 (active) (30 min).

B23: FS-2536 (peptide)
chain: CARVRRAVLPAGNASASA
In the case of B23, the “furin cleavage Z-score” value was 8.16 (active) (7.5 min), 9.49 (active) (15 min) and 9.52 (active) (30 min).

B24: FS-2028 (peptide)
chain: CARIARVVLQAGNASASA
In the case of B24, the “furin cleavage Z-score” value was -0.514 (inactive) (7.5 min), -0.914 (inactive) (15 min) and 1.2 (30 min).

B25: HC909 (peptide)
chain: CAGIYRFVAPAGNASASA
Take B25: the “furin cleavage Z-score” value is -1.23 (inactive) (7.5 min), -0.739 (inactive) (15 min) and -0.847 (inactive) (30 min).

B26: FS-2583 (peptide)
chain: CARQGRGSDPAGNASASA
With B26, the “furin cleavage Z-score” value reads like this: (7.5 min) -1.86 (inactive); (15 min) -0.176 (inactive); (30 min) 0.17 (inactive).

B27: FS-1801 (peptide)
chain: CARVPRTVLPAGNASASA
In the case of B27, the “furin cleavage Z-score” value (7.5 min) was found to be 1.52, the “furin cleavage Z-score” value (15 min) is 0.946 (inactive) and the “furin cleavage Z-score” value (30 min) is 3.87 (active).

B28: FS-2683 (peptide)
chain: CARIARFVLPAGNASASA
B28: the “furin cleavage Z-score” value (7.5 min) is 2.58, the “furin cleavage Z-score” value (15 min) came out at 2.47 and the “furin cleavage Z-score” value (30 min) was 6.22 (active).

B29: FS-3121 (peptide)
chain: CARVPRKVQPAGNASASA
On to B29, for which the “furin cleavage Z-score” value runs as follows: (7.5 min) -0.302 (inactive); (15 min) 1.08; (30 min) 0.984 (inactive).

B30: HC495 (peptide)
chain: CATTQWQVLPAGNASASA
Take B30: the “furin cleavage Z-score” value was -0.0417 (inactive) (7.5 min), 1.36 (15 min) and 0.907 (inactive) (30 min).
